Hits are enriched below; roughly 20% of the tested compounds scored in any of these assays.
Pf growth 48h: Primary qHTS for delayed death inhibitors of the malarial parasite plastid, 48 hour incubation; P. falciparum luciferase growth in erythrocytes, 48 h; Potency, µM (titrated, usually from 28.7 µM), most hits filed as inhibitors; actives 5.9% (n = 310,000); AID 504832, 2011
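In quantitative HTS format, infected erythrocytes bearing luciferase-reporter parasites were treated for a single generation at 37 C. Luminescence after adding detection reagent served as the growth measure.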
HCMV inh: qHTS Assay for inhibitors of the human cytomegalovirus (HCMV); activity change, negative = inhibition, % at 57.5 µM; HFF cells, HCMV-luciferase reporter, 72 h; hits give low values; actives 4.5% (n = 410,000); in the data active = activity change below about -60%; inconclusive = no clear call, values can overlap the other calls; inactive = above about -39%
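Steps: HFFs plated, 16 h 37C; compounds added; HCMV-luciferase added to MOI 1 PFU/cell; 72 h 37C; OneGlo reagent, 5 min room temperature; luminescence read, normalized to controls.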
Shiga inhibitor: A qHTS for Small Molecule Inhibitors of Shiga Toxin | inhibition, % at 38.7 µM | Vero cells, Shiga toxin protein synthesis inhibition reporter | actives 9.2% (n = 290,000); in the data active = inhibition mostly above about 28%, no sharp cut-off; inactive = mostly below about 43%
Cycloheximide cs: Cycloheximide Counterscreen for Small Molecule Inhibitors of Shiga Toxin; cell reporter, cycloheximide protein synthesis inhibition counterscreen; max response, %; actives 12% (n = 300,000); AID 2314, 2010; in the data active = max response mostly above about 13%, no sharp cut-off; inactive = mostly below about 14%; note: read at 38.3 µM for the half of the compounds with a filed dose
Pf growth 96h: Primary qHTS for delayed death inhibitors of the malarial parasite plastid, 96 hour incubation; actives 6.9% (n = 320,000); Potency, µM (series often up to 28.7 µM), usual class: inhibitors; P. falciparum luciferase reporter growth, 96 h; AID 504834, 2011
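P. falciparum expressing integrated firefly luciferase, in erythrocytes at 2% hematocrit, 0.05% parasitemia, incubated with compounds 96 h at 37 C, 5% CO2. Growth inhibition read as loss of luminescence; two-generation exposure targets delayed-death apicoplast inhibitors.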
Hits are given with their value; [ ] = another dose, or the depositor's remark. Unless noted, calls come from the whole dose curve; as a rule, active = well fitted inhibition curve with a large enough effect; inconclusive = small, poorly fitted or top-dose-only effect, or another doubt; inactive = no such curve, though single readings can be large or run the other way.

Screening CCn1cc(/C=C(\NC(=O)c2ccccc2Cl)C(=O)NCCCn2ccnc2)c2ccccc21 returned HCMV inh inactive.
Screening COc1cccc(OCC(=O)NNC(=O)C(=O)Nc2ccc(OC)cc2OC)c1 returned Pf growth 48h inactive, HCMV inh inactive, Shiga inhibitor inactive, Cycloheximide cs inactive and Pf growth 96h inactive.
COc1ccc(N(Cc2ccccc2)C(=O)OC(C)(C)C)c(C(=O)N(C)OC)c1 was read as HCMV inh inactive.
Screening COc1cc(C(=O)N2CCC(N3CCN(C)CC3)CC2)ccc1Nc1ncc2c(n1)N(C)c1ccccc1C(=O)N2C returned HCMV inh -72.7.
For COc1ccc(-c2noc(-c3ccccc3Cl)n2)cc1OC the results were Pf growth 48h inactive, HCMV inh inactive, Shiga inhibitor 65 and Cycloheximide cs 56.
`[O-]/[N+](=C\c1ccncc1)c1ccc(Br)cc1` gave Pf growth 48h inactive, Shiga inhibitor inactive, Cycloheximide cs 17 and Pf growth 96h inactive.
`Cc1cc(C)c2cc(C#N)c(N3CCCC3)nc2c1` gave Pf growth 48h inactive, HCMV inh inactive, Shiga inhibitor inactive, Cycloheximide cs inactive and Pf growth 96h 10µM.
Screening O=C(Cn1c(-c2cccs2)cc2cc(Cl)ccc21)N1CCCCC1 returned HCMV inh inactive.
CCOc1ccc(NC(=O)c2ccncc2)cc1 was read as Pf growth 48h inactive, HCMV inh inactive, Shiga inhibitor inactive, Cycloheximide cs 17 and Pf growth 96h inconclusive.
Cc1ccc(NC(=O)CSc2nc(N)c3cc4c(nc3n2)CCCC4)cc1 was read as Pf growth 48h inactive, HCMV inh inactive, Shiga inhibitor active, Cycloheximide cs 33 and Pf growth 96h inactive.
For COc1ccc(-c2nc3c(c(SCC(=O)N4CCCCC4)n2)Cc2c(CO)cnc(C)c2O3)cc1 the results were HCMV inh inactive.
For CC(C)c1cccc(-c2csc(C(O)c3ccc(F)c(F)c3)n2)c1 (stereo unspecified) the results were HCMV inh -70.
For CCCC1=C(C(=O)OCC)C(c2ccc(OC)c(C)c2OC)C(C#N)=C(N)O1 (stereo unspecified) the results were Pf growth 48h inconclusive, HCMV inh inactive, Shiga inhibitor inactive, Cycloheximide cs inactive and Pf growth 96h inactive.
For C[C@@H]1CN(C(=O)c2nc3ccc(Cl)cn3c2CN[C@H]2CCCCNC2=O)C[C@H](C)O1 the results were Pf growth 48h inactive, HCMV inh inactive, Shiga inhibitor inactive, Cycloheximide cs inactive and Pf growth 96h inconclusive.
`COc1cc(/C=C/C(=O)Nc2ccc3nc4n(c(=O)c3c2)CCCC4)cc(OC)c1OC` gave Pf growth 48h inconclusive, HCMV inh inactive, Shiga inhibitor inactive, Cycloheximide cs inactive and Pf growth 96h inactive.
For Cc1cc(C)cc(NC(=O)CCc2c(C)nn(-c3ccc(N4CCCC4)nn3)c2C)c1 the results were HCMV inh inactive.
C/C(=N\OC(=O)c1ccc(F)cc1)c1nccs1 was read as Pf growth 48h inactive, HCMV inh inactive, Shiga inhibitor inactive, Cycloheximide cs 47 and Pf growth 96h inactive.
CC(NC(=O)OCc1ccccc1)C(=O)OCN1C(=O)c2ccccc2C1=O (stereo unspecified) was read as Pf growth 48h inactive, HCMV inh inactive, Shiga inhibitor inactive, Cycloheximide cs inactive and Pf growth 96h 11.7µM.
For COC(CN(C(=O)CCl)C(C(=O)NC1CCCCC1)c1ccccc1C)OC (stereo unspecified) the results were Pf growth 48h 15µM, HCMV inh -97, Shiga inhibitor inactive, Cycloheximide cs inactive and Pf growth 96h inconclusive.
Screening C=CCSc1n[nH]c(-c2ccc(OCCCC)cc2)n1 returned Pf growth 48h inconclusive, HCMV inh inactive, Shiga inhibitor 17 and Cycloheximide cs 41.
Screening CCOCCCn1c(=S)[nH]c2cc(C(=O)NCc3ccc(F)cc3)ccc2c1=O returned Pf growth 48h inactive, HCMV inh inactive, Shiga inhibitor inactive, Cycloheximide cs inactive and Pf growth 96h inactive.
Cc1ccc(C(=O)Nc2ccc(NC(=O)c3ccccc3Cl)c(C)c2)cc1 was read as HCMV inh inactive.
CC(=O)COc1ccc(-c2csnn2)cc1 was read as Pf growth 48h inactive, HCMV inh inactive, Shiga inhibitor 42, Cycloheximide cs inactive and Pf growth 96h inactive.
Cc1nn(-c2ccc(C(=O)O)cc2)c(C)c1Oc1ccccc1O was read as HCMV inh inactive, Shiga inhibitor inactive, Cycloheximide cs inactive and Pf growth 96h inactive.
Screening COc1ccc(-c2csc3ncnc(N4CCN(c5ccccc5O)CC4)c23)cc1 returned Pf growth 48h inactive, Shiga inhibitor inactive, Cycloheximide cs inactive and Pf growth 96h inactive.
Screening OC(CNCC1CCCO1)Cn1c2ccccc2c2ccccc21 (stereo unspecified) returned Pf growth 48h 4.65µM, HCMV inh inactive, Shiga inhibitor inactive, Cycloheximide cs inactive and Pf growth 96h inconclusive.
Screening CN(C)/C=N/c1c(C#N)cnn1-c1ncnc2sc(-c3ccccc3)cc12 returned Pf growth 48h inconclusive, HCMV inh inactive, Shiga inhibitor inactive, Cycloheximide cs inactive and Pf growth 96h 10µM.
`CC(C)C[C@@]12C(=O)N(c3cccc(Cl)c3)C(=O)N1[C@H](c1ccc(Br)cc1)[C@@H]1C(=O)N(C(C)(C)C)C(=O)[C@@H]12` gave Pf growth 48h 3.7µM, HCMV inh inactive and Pf growth 96h 4.1µM.
Screening O=C(COC(=O)/C=C/c1cccc(Cl)c1)NC(=O)NCc1ccccc1 returned Pf growth 48h inactive, HCMV inh inactive and Pf growth 96h inconclusive.
For O=C(Nc1nc2ccc(F)cc2s1)c1ccccn1 the results were Pf growth 48h inactive, HCMV inh -98, Shiga inhibitor inactive, Cycloheximide cs inactive and Pf growth 96h inactive.
`Cc1ccc(NC2CCCN(C(=O)c3ccoc3)C2)cc1C` (stereo unspecified) gave Pf growth 48h inactive, HCMV inh inactive, Shiga inhibitor inactive, Cycloheximide cs inactive and Pf growth 96h 10µM.
`CCOc1ccccc1OCCCC(=O)Nc1nc2ccccc2[nH]1` gave Pf growth 48h inactive, HCMV inh inactive, Shiga inhibitor inactive, Cycloheximide cs inactive and Pf growth 96h inactive.
`CC1CCCCC12NC(=O)N(CC(=O)OCc1ccccc1F)C2=O` (stereo unspecified) gave HCMV inh inactive.
For CC1Cc2cc(/C(O)=C3/C(=O)C(=O)N(CCN4CCOCC4)C3c3ccc([N+](=O)[O-])cc3)ccc2O1 (stereo unspecified) the results were Pf growth 48h inactive, HCMV inh inconclusive, Shiga inhibitor inactive, Cycloheximide cs 15 and Pf growth 96h 9.3µM.
For CC1(C(=O)NCc2ccc(C(F)(F)F)cc2)CCN1Cc1ccc(-c2ccccc2)o1 (stereo unspecified) the results were HCMV inh inactive.
